Among all 5,500 compounds or so, about 2,000 (36%) were called active. Roughly 18% stayed inconclusive and do not appear here. Rule as the data show it: active = normalized growth mostly below about 0.91 (no sharp cut-off); inconclusive = no clear call, values can overlap the other calls; inactive = mostly above about 0.92. The list shows a part of the results.
Test: chemical genetic growth profiling, strain panel (AID 1159580);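 also: tested at 20 µM; growth read once vehicle control cultures reached saturation at 30 °C; 1 = growth at the plate median or of vehicle wells; lower values mean less growth of the strain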
Conditions: S. cerevisiae deletion strains, growth OD

Measured: normalized growth

CC(=O)C(Sc1nc2ccccc2s1)C(C)=O
inactive: locus YAR019C, strain CDC15, stronger effect = lower value 0.896 | locus YBL105C, strain PKC1, stronger effect = lower value 0.919 | locus YBR135W, strain CKS1, stronger effect = lower value 0.915 | locus YBR136W, strain MEC1, stronger effect = lower value 0.923 | locus YBR160W, strain CDC28, stronger effect = lower value 0.909 | locus YDL017W, strain CDC7, stronger effect = lower value 0.919 | locus YDL028C, strain MPS1, stronger effect = lower value 0.906 | locus YDL101C, strain DUN1, stronger effect = lower value 0.979 | locus YDL108W, strain KIN28, stronger effect = lower value 0.93 | locus YDL132W, strain cdc53, stronger effect = lower value 0.91 | locus YDL214C, strain PRR2, stronger effect = lower value 0.713 | locus YDR052C, strain DBF4, stronger effect = lower value 0.916 | locus YDR054C, strain cdc34, stronger effect = lower value 0.906 | locus YDR226W, strain ADK1, stronger effect = lower value 0.937 | locus YDR477W, strain SNF1, stronger effect = lower value 0.778 | locus YER133W, strain GLC7, stronger effect = lower value 0.812 | locus YFL009W, strain cdc4, stronger effect = lower value 0.892 | locus YFL029C, strain CAK1, stronger effect = lower value 0.9 | locus YFR003C, strain YPI1, stronger effect = lower value 0.926 | locus YFR019W, strain FAB1, stronger effect = lower value 0.836 | locus YFR028C, strain CDC14, stronger effect = lower value 0.922 | locus YGR040W, strain KSS1, stronger effect = lower value 0.798 | locus YGR052W, strain FMP48, stronger effect = lower value 0.667 | locus YHR079C, strain IRE1, stronger effect = lower value 0.547 | locus YHR082C, strain KSP1, stronger effect = lower value 0.785 | locus YHR205W, strain SCH9, stronger effect = lower value 0.948 | locus YIL147C, strain SLN1, stronger effect = lower value 0.921 | locus YJL095W, strain BCK1, stronger effect = lower value 0.521 | locus YJL128C, strain PBS2, stronger effect = lower value 0.918 | locus YJR016C, strain ILV3, stronger effect = lower value 0.916 | locus YJR066W, strain TOR1 (second series), stronger effect = lower value 0.795 | locus YJR066W, strain TOR1, stronger effect = lower value 0.682 | locus YKL048C, strain ELM1, stronger effect = lower value 0.929 | locus YKL101W, strain HSL1, stronger effect = lower value 0.866 | locus YKL193C, strain SDS22, stronger effect = lower value 0.907 | locus YKL203C, strain TOR2, stronger effect = lower value 0.879 | locus YLR133W, strain CKI1, stronger effect = lower value 0.765 | locus YLR403W, strain SFP1, stronger effect = lower value 0.764 | locus YML070W, strain DAK1, stronger effect = lower value 0.699 | locus YMR001C, strain CDC5, stronger effect = lower value 0.91 | locus YMR205C, strain PFK2 (second series), stronger effect = lower value 0.749 | locus YMR277W, strain FCP1, stronger effect = lower value 0.892 | locus YNL020C, strain ARK1, stronger effect = lower value 0.739 | locus YNL161W, strain CBK1, stronger effect = lower value 0.906 | locus YNL207W, strain RIO2, stronger effect = lower value 0.937 | locus YNL222W, strain SSU72, stronger effect = lower value 0.907 | locus YNL307C, strain MCK1 (second series), stronger effect = lower value 0.807 | locus YOL078W, strain AVO1, stronger effect = lower value 0.908 | locus YOL136C, strain PFK27, stronger effect = lower value 0.694 | locus YOR061W, strain CKA2, stronger effect = lower value 0.752 | locus YOR119C, strain RIO1, stronger effect = lower value 0.827 | locus YOR231W, strain MKK1, stronger effect = lower value 0.591 | locus YOR329C, strain SCD5, stronger effect = lower value 0.925 | locus YPL031C, strain PHO85, stronger effect = lower value 0.729 | locus YPL153C, strain RAD53, stronger effect = lower value 0.734 | locus YPL204W, strain HRR25, stronger effect = lower value 0.757 | locus YPL209C, strain IPL1, stronger effect = lower value 0.914 | locus YPR025C, strain CCL1, stronger effect = lower value 0.916 | locus YPR106W, strain ISR1, stronger effect = lower value 0.945 | locus YPR111W, strain DBF20, stronger effect = lower value 0.946 | strain NNK1, stronger effect = lower value 0.948 | strain TSCII, stronger effect = lower value 0.891
active: locus YER123W, strain YCK3, stronger effect = lower value 0.595 | locus YGR092W, strain DBF2, stronger effect = lower value 0.343 | locus YHR030C, strain SLT2, stronger effect = lower value 0.63 | locus YJL157C, strain FAR1, stronger effect = lower value 0.68 | locus YKL067W, strain YNK1, stronger effect = lower value 0.694 | locus YLR113W, strain HOG1, stronger effect = lower value 0.591 | locus YNL006W, strain LST8, stronger effect = lower value 0.901 | locus YNL183C, strain NPR1, stronger effect = lower value 0.561 | locus YPL256C, strain CLN2, stronger effect = lower value 0.6
